Assay outcomes as filed in PubChem BioAssay.
Insulin prom inh: TRM-6 insulin promoter activity inhibition | TRM-6 cells (human fetal islet line), insulin promoter-eGFP reporter, imaging; reporter expression induced with tamoxifen | inhibition, % at 2 µM | 130,000 tested, 0.9% active | AID 1273;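 active = inhibition above the mean plus 3 SD, with well images judged a real hit on visual review, cut at about 60% in these data, passing the limit was not always enough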
EP2 mod: modulators of human EP2 prostaglandin E2 receptor | induction, % at 25 µM | P43116 | 260,000 tested, 0.83% active | EP2-expressing cells, cAMP HTRF FRET, PGE2 co-stimulation | AID 940;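 active = compounds whose cAMP rise, as percent of the full-agonist control response, exceeds 60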;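 also: rat C6 glioma line stably carrying human EP2 under a CMV promoter; the protocol text gives 20 µM as final concentration; 100% = response of wells given 1 µM PGE2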
S1P4 ag: activates the human S1P4 receptor | O95977 | S1P4-expressing cell line, agonist reporter assay | activation, % at 4.98 µM | 220,000 tested, 0.35% active | AID 1509; in the data active = activation above about 11%;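 also: 0% = DMSO vehicle and 100% = reference agonist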
EP2 antag: inhibitors of human EP2 prostaglandin E2 receptor; inhibition, % at 25 µM; P43116; 260,000 tested, 0.52% active; C6 glioma cells expressing human EP2, cAMP TR-FRET; cells stimulated with saturating PGE2;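 active = percent inhibition above 40 after rounding to a whole number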;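 also: rat C6 glioma host cells with rolipram phosphodiesterase inhibitor present; the protocol text gives 20 µM as final concentration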
S1P4 antagonist: blocks the human S1P4 receptor; 220,000 tested, 0.26% active; AID 1510; S1P4-expressing cells, antagonist mode, reporter read-out; inhibition, % at 4.98 µM; in the data active = inhibition above about 29%;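 also: 0% = wells stimulated with agonist and 100% = vehicle wells without agonist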
S1P3 antag: antagonists of human S1P3 receptor. Q99500. CHO S1P3 NFAT-BLA reporter, FRET fluorescence, antagonist mode. inhibition, % at 4.98 µM. 170,000 tested, 0.27% active;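 active = inhibition above the plate cutoff, the mean inhibition of test wells on that plate plus 3 SD, cut at about 28% in these data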;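 also: cells challenged with S1P at its EC80 of 0.8 µM; blue over green emission ratio from cleaved BLA substrate after 4 h stimulation; 0% = S1P-stimulated wells and 100% = unstimulated DMSO-only wells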
Target sequence (Q99500 whole entry, looked up): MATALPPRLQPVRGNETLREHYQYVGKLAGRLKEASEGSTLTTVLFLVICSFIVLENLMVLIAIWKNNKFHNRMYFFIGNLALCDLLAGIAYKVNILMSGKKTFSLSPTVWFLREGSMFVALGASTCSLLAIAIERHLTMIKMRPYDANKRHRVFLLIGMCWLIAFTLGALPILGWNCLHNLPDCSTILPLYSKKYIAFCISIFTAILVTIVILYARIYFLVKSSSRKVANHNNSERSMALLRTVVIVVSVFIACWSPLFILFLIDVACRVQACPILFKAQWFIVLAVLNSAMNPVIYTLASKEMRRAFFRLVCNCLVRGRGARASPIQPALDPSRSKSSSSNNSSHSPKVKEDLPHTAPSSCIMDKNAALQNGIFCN
Starred values were filed as active, the others as inactive; x = no result given; ! = not confirmed by another sample. Sampled rows, rich in hits. Any-hit rate of the full collection: about 2.4%.

SMILES	Insulin prom inh	EP2 mod	S1P4 ag	EP2 antag	S1P4 antagonist	S1P3 antag
COc1ccc2cc(C(c3nnnn3Cc3ccc(F)cc3)N3CCCC3)c(=O)[nH]c2c1 (stereo unspecified)	x	-26	x	9	x	x
O=C(CSc1nc(C2CC2)nc2sc3c(c12)CCCC3)Nc1nccs1	x	11	x	10	x	x
CC1C(c2ccc(F)cc2)=NOC1C(=O)NCCCc1ccccn1 (stereo unspecified)	x	-4	x	11	x	x
CCN(CC)C(=O)C(=O)c1cccn1-c1ccccc1C#N	100*	7	0	8	-6	x
Cc1cc(-c2n[nH]c(=S)n2Cc2ccccc2)cs1	-3	32	-1	1	11	5
Clc1cncc(Cl)c1N/N=C/c1ccncc1	62*	-36	0	10	-15	16
CCOC(=O)COn1c(=O)c[n+]([O-])c2ccccc21	100*	13	1	6	6	-18
COc1ccc(-c2c(C)nn3c(N4CCNCC4)cc(C)nc23)cc1	x	-32	x	x	x	x
CCOc1ccc(S(=O)(=O)n2cc(-c3ccc(F)cc3)c(N)n2)cc1	87*	-4	-3	4	-7	x
O=C(O)c1cccc(N/N=C/C2=C(Cl)c3cc(Cl)ccc3SC2)c1	x	63*	0	9	1	-9
CCc1c(C)sc2ncn(C3CCN(C(=O)Cn4nc(C)c(C)c4C)CC3)c(=O)c12	x	-18	x	x	x	x
O=C(CSCCO)Nc1ccccc1	-14	3	0	10	0	x
CS(=O)(=O)Nn1cnc2ccccc2c1=O	-4	17	2	8	-25	-17
Cc1cc(N)n2ncc(-c3cccc(Br)c3)c2n1	93*	-29	-1	10	-4	-7
COC(=O)c1sccc1NC(=O)c1ccccc1	69	-24	-1	0	2	-9
c1ccc2cc(-c3cc(-c4cc(-c5ccc6ccccc6c5)on4)no3)ccc2c1	x	-28	x	45*	x	x
N#Cc1nc(-c2ccc(OCc3ccccc3)cc2)oc1NCCCn1ccnc1	-21	-57	2	40*	-8	-10
COc1ccccc1C1(O)CCCN(C(=O)COc2ccc3nsnc3c2)C1 (stereo unspecified)	x	-60	x	55*	x	x
Cc1ccc(-c2csc(N=C(N)N)n2)cc1	x	-44	0	8	-10	-6
O=C(CC1SC2=NCCN2C1=O)Nc1ccc(Cl)cc1 (stereo unspecified)	77*	9	4	8	-1	-43
CC(=O)NC12CC3CC(C1)CC(C(=O)OCC(=O)NC(=O)c1cccn1C)(C3)C2	x	-8	-1	9	-11	6
COc1ccccc1N1CCN(C(=O)CN2CCC(c3ccncc3)CC2)CC1	x	-63	x	5	x	x
O=c1c2ccccc2c(/C=N/c2ncn[nH]2)c(O)n1Cc1ccccc1	71*	22	2	9	-2	-45
Cc1ccc(NC(=O)CN(C)S(=O)(=O)c2cccs2)cc1C	-8	-23	0	15	8	x
Clc1ccccc1C1=Nn2c(nnc2-c2ccco2)SC1	x	48	0	12	-8	9
SMILES	Insulin prom inh	EP2 mod	S1P4 ag	EP2 antag	S1P4 antagonist	S1P3 antag
CC(C)c1ccc(CN2CC(C(=O)Nc3ccccc3)CC2=O)cc1 (stereo unspecified)	75*	-57	-1	6	5	1
COc1cc2[nH]c(=O)c(C(=O)NC3CC3)c(O)c2cc1OC	x	13	x	16	x	x
Cc1ccc(OCC(=O)Nc2ccc(S(=O)(=O)Nc3cc(C)on3)cc2)c(C)c1	x	6	x	4	x	x
Cc1cccc(NC(=O)Cn2cc(C(=O)C(C)C)c3ccccc32)c1	x	-67	x	11	x	x
Cc1cc(C)c2nc3c(c([C@H](O)[C@@H]4CCCCN4)c2c1)CC/C3=C\c1ccc(Cl)cc1	x	13	x	50*	x	x
O=C1ON=C(c2ccccc2)/C1=C\c1ccco1	x	-58	0	12	-9	6
COC(=O)c1c(NC(=O)C2CC2)sc(C(=O)Nc2ccc(C)cc2)c1C	x	-9	x	8	x	x
CCCc1nc(SCC(=O)c2ccc(OC)cc2)c2c(=O)n(C)c(=O)n(C)c2n1	x	x	x	x	x	-13
COc1cccc(NC(=O)c2c(NC(=O)c3ccccc3)sc(C)c2C)c1	x	38	x	16	x	x
O=C(Nc1ccccc1)N1CC=C(c2ccccc2)CC1	75*	-2	-3	12	-26	-9
Cc1cccc2cc(C(c3nnnn3Cc3ccccc3)N3CCCCC3)c(=O)[nH]c12 (stereo unspecified)	x	68*	x	13	x	x
COc1ccc(OC)c(NC(=O)CN(c2ccc(C(C)C)cc2)S(=O)(=O)c2c(C)noc2C)c1	x	23	-6	12	-4	54*
CC1Cc2ccccc2N1C(=O)CN(C)S(=O)(=O)c1cccc2cccnc12 (stereo unspecified)	x	1	-2	13	-1	x
Cc1ccc(Cl)cc1NC(C#N)c1ccccc1 (stereo unspecified)	x	63*	1	11	8	-5
CC[n+]1c(/C=C/c2ccc(N(C)C)cc2)ccc2cc(C)ccc21	x	-67	x	20	x	x
O=C(CSc1nc2ccccc2[nH]1)NNC(=O)Cc1ccccc1	x	-29	x	8	x	x
COc1cccc(OCCNc2cc(Cl)ccc2[N+](=O)[O-])c1	78*	23	-1	6	2	x
O=C(c1cccc(Cl)c1)N1N=C(C(F)(F)F)CC1(O)C1CCCCC1 (stereo unspecified)	x	85*	x	11	x	x
C=CCn1c(-c2ccc(OC)cc2)nc2ccccc21	27	8	0	9	-3	-27
Cc1cc(C)c2c(N)c(C(=O)c3ccc(Cl)c(Cl)c3)sc2n1	70*	22	2	5	-8	-6
COc1ccc2nc(C)cc(N3CCOCC3)c2c1	15	18	2	1	-6	-31
COC(=O)[C@H]1CN(C(=O)c2n[nH]c3c2CCCC3)C[C@@H]1c1ccccc1F	x	-75	x	x	x	x
COc1ccc2nc(C)cc(N3CC(C)OC(C)C3)c2c1 (stereo unspecified)	91*	-2	2	6	-20	-10
CCOc1ccc2nc3sc(C(=O)Nc4cc(OC)ccc4OC)c(N)c3cc2c1	x	21	x	12	x	x
Cc1cc(-c2ccccc2)nc(Oc2cccc(C(F)(F)F)c2)c1S(C)(=O)=O	-30	46	0	11	7	x
Cn1cc([N+](=O)[O-])c(C(=O)Nc2cc(Oc3cccnc3)cc([N+](=O)[O-])c2)n1	x	-41	-5	18	31*	x
Cc1cc(C(F)F)n2nc(C(=O)Nc3sc4c(c3C(=O)OC(C)C)CCCC4)nc2n1	x	67*	x	13	x	x
Cc1snc(S(=O)(=O)/C(C#N)=N/Nc2cccc(C(F)(F)F)c2)c1C#N	75*	-9	-3	13	-7	x
Cc1ccc(OCCCCn2ccnc2)c(Cl)c1	73*	35	-1	5	-2	-6
